We go through 21 compounds from the supplement of paper PMC6805474.

Assay [1] deals with Schistosoma mansoni schistosomula (LE). As to the kind of experiment: XTT viability relative to DMSO control; higher = more viable (less active). Particulars: 72 h; 10 µM. The method, then:
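XTT/PMS was then added for a further 24 h (72 h total) and A450 was read. % viability = (sample - heat-killed control)/(DMSO control - heat-killed control) x 100, from duplicate wells in two independent experiments.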
In general terms: Formazan colour is commonly taken as a measure of viable cells.

The test system of assay [2] is Schistosoma mansoni schistosomula (NMRI). As to the kind of experiment: phenotypic severity score (0-4); higher = more antischistosomal effect, active = 2 or more. To be noted: 10 µM.
Assay [3] deals with Schistosoma mansoni schistosomula (Liberian). Description: drug effect (1 - score/DMSO control score) (fraction); higher = more antischistosomal effect, active = 0.5 or more; extreme values may be limits of the assay. To be noted: 10 µM. The procedure, abridged:
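A plate was valid only if its 0.1% DMSO wells averaged a score of at least 2. Those wells ran beside duplicate wells in which 50 Liberian-strain Schistosoma mansoni schistosomula each, transformed mechanically from cercariae and pre-incubated at least 12 h, met 10 µM compound in Medium 199 with 5% FCS at 37 °C, 5% CO2. Scoring was visual at 10× at 24, 48 and 72 h, from 3 (normal) to 0 (dead) in quarter-point steps. Drug effect was derived from the mean test-well score against the mean DMSO-well score, with negatives set to zero.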
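Wherever phenotypic severity score (0-4) is given: visual microscopic scoring of shape, motility and density changes versus 0.5% DMSO solvent controls, one point per descriptor, degeneracy or death scored 4, mean of duplicate wells.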

With `c1cc(C2=NCCN2)cc(-c2cc(-c3ccc(C4=NCCN4)cc3)no2)c1`, the XTT viability in assay [1] was found to be 115%. The phenotypic severity score in assay [2] (24 h), in assay [2] (48 h) and in assay [2] (72 h) was 0 (inactive) throughout. The values for the drug effect in assay [3] (24 h), in assay [3] (48 h) and in assay [3] (72 h) were 0.1 (inactive), 0.111 (inactive) and 0.125 (inactive), respectively.

On to `COc1cncc(-c2cncc(N3CCN(c4ccncc4)CC3)n2)c1`, for which the XTT viability in assay [1] was determined as 103%. Moreover, the phenotypic severity score was 1 (inactive) in assay [2] (24 h), 0 (inactive) in assay [2] (48 h) and 0 (inactive) in assay [2] (72 h). Also, the drug effect in assay [3] (24 h) was 0.351 (inactive); in assay [3] (48 h) it was 0.389 (inactive); in assay [3] (72 h) it was 0.688 (active).

With `CCCCCCCCCCCCCCCCOP(=O)([O-])OCC[N+](C)(C)C`, in assay [1], the XTT viability worked out at 127%. In addition, the phenotypic severity score in assay [2] (24 h), in assay [2] (48 h) and in assay [2] (72 h) was 0 (inactive) in each case. Moreover, the drug effect is 0.05 (inactive) in assay [3] (24 h), 0.243 (inactive) in assay [3] (48 h) and 0.273 (inactive) in assay [3] (72 h).

As to `O=C(C1CCN(c2cc(-n3cccc3)ncn2)CC1)N1CCc2ccccc2C1`, the XTT viability in assay [1] amounted to 96.4%. Moreover, the phenotypic severity score is 0 (inactive) in assay [2] (24 h), 0 (inactive) in assay [2] (48 h) and 1 (inactive) in assay [2] (72 h). The drug effect in assay [3] (24 h) was 0.05 (inactive); in assay [3] (48 h) it was 0.111 (inactive); in assay [3] (72 h), 0.333 (inactive).

As for `O=C([C@@H](c1ccc(Cl)cc1)c1cccnc1)N1CCN(c2ccc(C(F)(F)F)cc2)CC1`, in assay [1], the XTT viability is 46.8%. For the same compound, the phenotypic severity score in assay [2] (24 h) is 0 (inactive); in assay [2] (48 h), 2 (active); in assay [2] (72 h), 4 (active). For the same compound, the drug effect is 0.75 (active) in assay [3] (24 h), 0.722 (active) in assay [3] (48 h) and 0.75 (active) in assay [3] (72 h).

In the case of `O=C(Nc1nnc(S)s1)c1cc(Br)ccc1Cl`, the XTT viability in assay [1] is 91.7%. The phenotypic severity score in assay [2] (24 h), in assay [2] (48 h) and in assay [2] (72 h) was 0 (inactive) throughout. In addition, the drug effect in assay [3] (24 h) was 0.05 (inactive); in assay [3] (48 h) it was 0.027 (inactive); in assay [3] (72 h), 0.0909 (inactive).

Regarding `COc1cccc(CC(=O)N2CCC(n3c(C)nc4ccc(F)cc43)CC2)c1`, the XTT viability in assay [1] was 116%. Also, the phenotypic severity score in assay [2] (24 h), in assay [2] (48 h) and in assay [2] (72 h) was 1 (inactive) each time. In addition, the drug effect was 0.1 (inactive) in assay [3] (24 h), 0.405 (inactive) in assay [3] (48 h) and 0.394 (inactive) in assay [3] (72 h).

As to `O=C(NC1CC1)c1ccc(N2CCOc3ccc(Cl)cc32)s1`, the XTT viability in assay [1] is 83.5%. In addition, the phenotypic severity score in assay [2] (24 h), in assay [2] (48 h) and in assay [2] (72 h) was 0 (inactive) each time. The drug effect was 0.35 (inactive) in assay [3] (24 h), 0.459 (inactive) in assay [3] (48 h) and 0.5 (active) in assay [3] (72 h).

For `O=[N+]([O-])c1cn2c(n1)OC[C@@H](OCc1ccc(OC(F)(F)F)cc1)C2`, in assay [1], the XTT viability turned out to be 158%. Further, the phenotypic severity score in assay [2] (24 h), in assay [2] (48 h) and in assay [2] (72 h) was 0 (inactive) in each case. The drug effect in assay [3] (24 h) was 0.2 (inactive); in assay [3] (48 h), 0.167 (inactive); in assay [3] (72 h), 0.312 (inactive).

Turning to `COc1cc(NC(C)CCCN)c2ncccc2c1` (configuration not stated), the XTT viability in assay [1] amounted to 77.4%. Further, the phenotypic severity score in assay [2] (24 h), in assay [2] (48 h) and in assay [2] (72 h) was 0 (inactive) each time. The drug effect was < 0 (inactive) in assay [3] (24 h), 0.135 (inactive) in assay [3] (48 h) and 0.333 (inactive) in assay [3] (72 h).

On to `O=C(Nc1ccc(F)c(-c2nc3cc(-c4ccccc4)cnc3[nH]2)c1)N1CCCC1`, for which the XTT viability in assay [1] is 111%. In addition, the phenotypic severity score is 0 (inactive) in assay [2] (24 h), 4 (active) in assay [2] (48 h) and 4 (active) in assay [2] (72 h). Also, the drug effect in assay [3] (24 h) is 0.676 (active); in assay [3] (48 h) it was 0.667 (active); in assay [3] (72 h), 0.875 (active).

Turning to `CNCCC(Oc1ccc(C(F)(F)F)cc1)c1ccccc1` (configuration not stated), the XTT viability in assay [1] is 20.4%. For the same compound, the phenotypic severity score in assay [2] (24 h), in assay [2] (48 h) and in assay [2] (72 h) was 0 (inactive) in each case. Moreover, the drug effect was 0.05 (inactive) in assay [3] (24 h), 0.0811 (inactive) in assay [3] (48 h) and 0.333 (inactive) in assay [3] (72 h).

Consider `CCCn1c(NC(=O)c2ccc3ccccc3n2)nc2ccccc21`, for which the XTT viability in assay [1] was determined as 5.68%. Besides, the phenotypic severity score in assay [2] (24 h) is 1 (inactive); in assay [2] (48 h), 0 (inactive); in assay [2] (72 h) it was 0 (inactive). The values for the drug effect in assay [3] (24 h), in assay [3] (48 h) and in assay [3] (72 h) were 0.2 (inactive), 0.278 (inactive) and 0.312 (inactive), respectively.

For `O=C(N[C@H](Cc1ccccc1)C(=O)Nc1ccccc1N1CCOCC1)c1cccs1`, the XTT viability in assay [1] was determined as 129%. Moreover, the phenotypic severity score in assay [2] (24 h), in assay [2] (48 h) and in assay [2] (72 h) was 0 (inactive) each time. For the same compound, the drug effect was 0.2 (inactive) in assay [3] (24 h), 0.167 (inactive) in assay [3] (48 h) and 0.188 (inactive) in assay [3] (72 h).

In the case of `Cc1ccc(-c2nc(CN(Cc3ccccn3)C(C)C)cs2)o1`, the XTT viability in assay [1] worked out at 84.4%. Also, the phenotypic severity score was 0 (inactive) in assay [2] (24 h), 1 (inactive) in assay [2] (48 h) and 0 (inactive) in assay [2] (72 h). In addition, the drug effect is 0.05 (inactive) in assay [3] (24 h), 0.222 (inactive) in assay [3] (48 h) and 0.389 (inactive) in assay [3] (72 h).

Take `Cc1cc(NCCc2ccccc2)nc(NC(=N)Nc2ccc(Cl)cc2)n1`: the XTT viability in assay [1] was determined as 8.5%. Also, the phenotypic severity score in assay [2] (24 h), in assay [2] (48 h) and in assay [2] (72 h) was 4 (active) throughout. Moreover, the drug effect in assay [3] (24 h), in assay [3] (48 h) and in assay [3] (72 h) was 1 (active) in each case.

Regarding `CC(C(=O)Nc1ccc2oc(-c3ccncc3)nc2c1)c1ccccc1` (configuration not stated), in assay [1], the XTT viability came out at 89.9%. Also, the phenotypic severity score was 1 (inactive) in assay [2] (24 h), 0 (inactive) in assay [2] (48 h) and 0 (inactive) in assay [2] (72 h). In addition, the drug effect is 0.182 (inactive) in assay [3] (24 h), 0.35 (inactive) in assay [3] (48 h) and 0.345 (inactive) in assay [3] (72 h).

On to `Cc1ccc(-c2cc(C(=O)Nc3cccnc3)c3cc(Br)ccc3n2)cc1`, for which the XTT viability in assay [1] worked out at 146%. Further, the values for the phenotypic severity score in assay [2] (24 h), in assay [2] (48 h) and in assay [2] (72 h) were 2 (active), 1 (inactive) and 0 (inactive), respectively. Besides, the values for the drug effect in assay [3] (24 h), in assay [3] (48 h) and in assay [3] (72 h) were 0.5 (active), 0.667 (active) and 1 (active), respectively.

`O=C(Nc1ccccc1-c1nc2c(C(=O)O)cccc2o1)c1ccccc1`: in assay [1], the XTT viability amounted to 54.1%. The phenotypic severity score in assay [2] (24 h), in assay [2] (48 h) and in assay [2] (72 h) was 0 (inactive) in each case. Also, the drug effect in assay [3] (24 h) is 0.05 (inactive); in assay [3] (48 h), 0.027 (inactive); in assay [3] (72 h), 0.0303 (inactive).

As to `CCN(CC)S(=O)(=O)c1ccc(Cl)c(C(=O)Nc2ccc3nc(C)sc3c2)c1`, the XTT viability in assay [1] came to 87.9%. In addition, the phenotypic severity score in assay [2] (24 h) is 1 (inactive); in assay [2] (48 h), 0 (inactive); in assay [2] (72 h), 0 (inactive). For the same compound, the drug effect in assay [3] (24 h) is 0.05 (inactive); in assay [3] (48 h), 0.027 (inactive); in assay [3] (72 h) it was 0.111 (inactive).

In the case of `CCCCS(=O)(=O)Nc1ccc2cnn(C)c2c1`, the XTT viability in assay [1] was determined as 141%. Besides, the phenotypic severity score in assay [2] (24 h), in assay [2] (48 h) and in assay [2] (72 h) was 0 (inactive) in each case. Further, the drug effect was 0.0811 (inactive) in assay [3] (24 h), 0.111 (inactive) in assay [3] (48 h) and 0.0625 (inactive) in assay [3] (72 h).
